{"source": "PubChem BioAssay AID793", "about": "(The Scripps Research Institute Molecular Screening Center, 2007)", "note": "Out of some 140,000 compounds screened, about 1,400 (1%) were called active. Only a selection was taken, and actives are over-represented in it overall. Unmarked numbers belong to inactive results. Rule as the data show it: active = inhibition above about 17%; inactive = the rest."}
{"target": "Neuropeptide Y receptor type 2 (Homo sapiens) (UniProt P49146)", "sequence (P49146 whole entry, looked up)": "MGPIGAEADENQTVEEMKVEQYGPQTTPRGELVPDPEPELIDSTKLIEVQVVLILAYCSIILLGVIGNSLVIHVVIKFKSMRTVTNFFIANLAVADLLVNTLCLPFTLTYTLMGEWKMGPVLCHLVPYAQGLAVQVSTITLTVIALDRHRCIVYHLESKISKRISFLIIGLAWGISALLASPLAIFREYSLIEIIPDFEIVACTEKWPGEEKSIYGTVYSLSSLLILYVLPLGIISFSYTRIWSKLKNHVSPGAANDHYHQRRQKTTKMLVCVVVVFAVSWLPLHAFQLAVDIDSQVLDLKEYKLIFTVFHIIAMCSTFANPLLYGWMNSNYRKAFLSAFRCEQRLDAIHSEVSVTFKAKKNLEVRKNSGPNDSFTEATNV", "assay": "NPY-Y2 receptor antagonists, primary screen, cell-based (AID 793);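 also: 0% = vehicle with agonist challenge and 100% = reference antagonist with challenge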", "settings": "NPY-Y2 expressing cells, antagonist mode; at 2.7 µM; hits give high values"}
{"smiles": "CCOC(=O)c1c(-c2ccccc2)oc2ccc(OC(=O)N(C)C)cc12", "inhibition": "4.26%"}
{"smiles": "O=C(CCNS(=O)(=O)c1ccccc1)Nc1ccc(Cl)cc1C(=O)c1ccccc1", "inhibition": "2.34%"}
{"smiles": "O=C(COC(=O)c1ccccc1)Nc1ccc(Cl)cc1C(=O)c1ccccc1", "inhibition": "34.7% (active)"}
{"smiles": "CN1CCN(C(=S)SCC(=O)Nc2ccc(Cl)cc2C(=O)c2ccccc2)CC1", "inhibition": "6.46%"}
{"smiles": "CN1CCN(Cc2ccc(OC(F)(F)F)cc2)CC1", "inhibition": "3.95%"}
